Rows were chosen to be rich in hits. Some 7.3% of all compounds tested hit in one or more screens of this group.
NPC1 prom act: activators of NPC1 promoter | Potency, µM (highest dose often 9.22 µM), without a hit: at the highest dose activation, usual class: activators | actives 2.4% (n = 320,000) | AID 485313 | Huh7 NPC1 promoter luciferase reporter, 24 h; note: % of control where 0% means no effect; nearly all actives have a fitted effect of over 60% in size
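Luminescence read-out of NPC1 promoter-driven luciferase in stably transfected Huh7 cells; compounds delivered in DMSO and left 24 h at 37C, 5% CO2, qHTS titration format.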
SMN2 splice enh: SMN2 splice variant enhancement; Potency, µM (titrated, usually from 46.1 µM), for the others: top-dose activity change, positive = activation, usual class: activators; actives 2.8% (n = 210,000); HEK293 SMN2-luciferase splicing reporter, luminescence, 30-36 h; note: % of control where 0% means no effect; nearly all actives have a fitted effect of over 55% in size
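HEK293 cells carry an SMN2 minigene-luciferase reporter in which exon 7 inclusion puts luciferase in frame. Cells were seeded at 2000 cells/well, attached for 10-12 hours, then exposed to compounds for 30-36 hours at 37C before ONE-Glo luminescence.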
ELG1 genotoxic: genotoxicity induction in ELG1-luciferase HEK293T cells | HEK293T ELG1-luciferase reporter, luminescence, 16 h | Potency, µM (highest dose often 46 µM), inactives show at the top dose activity change, positive = activation, hits mostly activators | actives 1.3% (n = 330,000) | AID 504466; note: % of control where 0% means no effect; nearly all actives have a fitted effect of over 60% in size
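Genotoxic stress is detected as increased luminescence from luciferase-tagged ELG1 in HEK293T cells, measured with ONE-Glo after a 16 hr treatment at 37 °C.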
FLuc counter: inhibits or activates purified firefly luciferase, miR-21 counter-screen. purified FLuc, Km substrates, luminescence inhibition. Potency, µM (highest dose often 57.5 µM), for the others: top-dose activity change, negative = inhibition, usual class: inhibitors. actives 6.9% (n = 360,000);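 note: plate controls were vehicle for no effect and reference inhibitor for full effect; nearly all actives have a fitted effect of over 55% in size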
Target sequence (P08659 whole entry, looked up): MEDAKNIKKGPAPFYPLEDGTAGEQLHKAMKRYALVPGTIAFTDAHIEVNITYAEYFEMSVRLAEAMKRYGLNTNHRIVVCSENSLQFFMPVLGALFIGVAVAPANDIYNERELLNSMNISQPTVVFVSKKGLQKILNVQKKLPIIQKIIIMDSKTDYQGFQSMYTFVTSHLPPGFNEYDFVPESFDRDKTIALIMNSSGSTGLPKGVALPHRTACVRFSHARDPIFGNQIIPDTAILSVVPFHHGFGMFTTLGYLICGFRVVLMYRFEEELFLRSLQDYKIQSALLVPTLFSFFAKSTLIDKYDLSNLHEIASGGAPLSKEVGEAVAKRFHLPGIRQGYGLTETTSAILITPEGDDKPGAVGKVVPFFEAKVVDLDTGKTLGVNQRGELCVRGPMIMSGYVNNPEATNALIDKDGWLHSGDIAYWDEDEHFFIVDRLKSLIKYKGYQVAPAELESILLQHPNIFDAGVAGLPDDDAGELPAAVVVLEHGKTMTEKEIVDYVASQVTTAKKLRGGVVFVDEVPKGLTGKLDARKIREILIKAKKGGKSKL
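Biochemical qHTS of compounds, final roughly 60 µM downward over six points, against 10 nM purified firefly luciferase using Km concentrations of substrates (10 uM D-luciferin, 10 uM ATP) in Tris acetate pH 7.5 buffer; luminescence output.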
Luc counter: counter-screen: inhibitors of Kinase-Glo firefly luciferase; Q27757; Kinase-Glo luciferase, ATP luminescence, 8 min; Potency, µM (series often up to 38.3 µM), inactives show at the top dose activity change, negative = inhibition, actives largely listed as inhibitors; actives 0.28% (n = 200,000); AID 1379; note: % is set by controls: 0 for no effect and ±100 for the full control effect; nearly all actives have a fitted effect of over 60% in size
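Substrate mix (final 50 mM imidazole pH 7.2, 50 mM KCl, 7 mM MgCl2, 10 uM ATP, 0.01% Tween 20, 0.05% BSA) plus pin-tool compound, then Kinase-Glo detection mix; 8 min ambient, luminescence read.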
Rab9 promoter act: activates the Rab9 promoter; Huh7 Rab9 promoter-luciferase reporter, luminescence, 24 h; Potency, µM (top dose mostly 9.22 µM), without a hit: at the highest dose activation, negative = inhibition, hits mostly activators; actives 2.8% (n = 320,000); note: % of control where 0% means no effect; nearly all actives have a fitted effect of over 60% in size
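Measured in stably transfected Huh7 cells bearing a Rab9 promoter–luciferase construct: 24 h compound treatment at 37 °C, followed by luminescence detection.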
An asterisk follows results filed as active; ? = inconclusive; / = no result shown; [ ] = another dose, or the depositor's remark. Calls come from the whole dose curve; as a rule, active = well fitted curve in the direction sought with a large enough effect; inconclusive = small, poorly fitted or top-dose-only effect, or another doubt; inactive = no such curve, though single readings can be large; an effect the other way counts as inactive or inconclusive. Potency is the fitted concentration of half-maximal effect.

SMILES	NPC1 prom act	SMN2 splice enh	ELG1 genotoxic	FLuc counter	Luc counter	Rab9 promoter act
CSc1ncnc2c1ncn2CC(=O)[C@H]1CC[C@H]2[C@H]3CCC4=CC(=O)CC[C@@]4(C)[C@@H]3CC[C@@]12C	/	-37%[9.22 µM]	/	/	-7%[7.66 µM]	/
CC1(C(=O)O)COC(c2ccc(Cl)cc2)OC1 (configuration not stated)	-2%	/	-1%	2%	/	-6%
COc1ccccc1NC(=O)CSC1=Nc2ccccc2C2=NC(CCC(=O)NCc3ccco3)C(=O)N12 (configuration not stated)	/	/	/	1%	/	/
O=C(COC(=O)c1cccc(-n2cnnn2)c1)c1ccc(Br)cc1	?	/	?	6.7µM*	/	?
CCOC(=O)c1cc2c(C)n(-c3ccc(N(C)C)cc3)c(C)c2cc(C(=O)OCC)c1=O	29%	-23%	2%	1.7µM*	-1%	?
CCOC(=O)N1CCC(=NNC(=O)c2cc3ccccc3cc2O)CC1	-1%	6%	-2%	?	-3%	-2%
COC(=O)C1=C(C)NC(C)=C(C(=O)OC)C1c1ccc2ccccc2n1	-3%	2%	10%	3%	-2%	-1%
Clc1ccc(-c2nnc(-c3ccccc3Cl)o2)cc1	0.63µM*	/	?	1.2µM*	/	0.45µM*
CN(CCCC1CCCC1)C(=O)CCc1nnc(-c2ccccc2)o1	?	13µM*	21µM*	12µM*	0%	2.5µM*
CCCNC(=O)N1CCCN(S(=O)(=O)c2ccc3c(ccn3CC)c2)CC1	/	/	/	3%	/	/
Cn1cccc1/C=N/NC(=O)c1ccncc1	-7%	/	0%	-20%	/	-2%
COc1ccc(CCNC(=O)CCCn2c(=O)c3ccccc3n(Cc3ccccc3)c2=O)cc1OC	/	-3%	/	-11%	/	/
O=C(Nc1ccc(Cl)c(Cl)c1)C1=Cc2ccccc2OC1	?	?	?	11µM*	3%	2.5µM*
CCN(c1ccc(C)cc1C)S(=O)(=O)c1nnc(NC(=O)c2ccccc2OC)s1	/	/	/	5%	/	/
C/C(=N\NC(=O)c1ccc(Br)cc1)c1ccccc1	0.56µM*	13µM*	?	3.4µM*	-9%	1.3µM*
COc1cc(Cl)c(C)cc1NC(=O)c1ccc2c(Cl)c3c(nc2c1)CCC3	/	?	/	-5%	/	/
O=C(O)Cc1sc(Nc2ccc(F)cc2)nc1-c1cccs1	26%	/	29%	17µM*	-1%	?
COc1cc(/C=C/C(=O)O)ccc1OCc1cnc(Cl)s1	2%	9%	6%	-11%	3%	1%
COc1ccc(Cc2nn3c(Cn4nnc5ccccc54)nnc3s2)cc1	3%	-59%	-5%	11µM*	1%	-2%
COc1ccccc1CNC(=O)C(=O)NCC(c1cccs1)S(=O)(=O)c1ccccc1 (configuration not stated)	/	/	/	-9%	/	/
O=C1NC(c2ccc(Cl)cc2)Nc2ccccc21 (configuration not stated)	-10%	/	0%	1%	0%	1%
CC(C)C(=O)Nc1cccc(C(=O)Nc2ccccc2C(=O)O)c1	7%	-6%	-1%	7.6µM*	-3%	16%
CCOC(=O)c1c(C)[nH]c(C(=O)CSc2ccc(Cl)cc2)c1C	?	11µM*	?	6µM*	-2%	?
COc1cc2c(cc1OC)C1C(=O)c3ccc4c(c3OC1CO2)C=CC(C)(C)O4 (configuration not stated)	/	-73%	/	/	-4%	/
c1ccc(CCCNc2nnnc3ccccc23)cc1	/	-16%[9.22 µM]	/	/	-3%[7.66 µM]	/
SMILES	NPC1 prom act	SMN2 splice enh	ELG1 genotoxic	FLuc counter	Luc counter	Rab9 promoter act
Cc1ccc(/C=N/NC(=O)c2ccccn2)s1	1.3µM*	4µM*	?	?	?	0.5µM*
Cc1c(/C=C(\C#N)C(=O)Nc2cccc(Cl)c2)c2ccccc2n1Cc1ccccc1	/	-6%	/	6%	/	/
CN=c1scc(-c2cccs2)n1/N=C/c1ccccc1O	-37%	-80%	-11%	0.17µM*	?	-51%
COc1cccc(CNC(=O)c2cc3oc4ccccc4c3n2C)c1OC	0%	16µM*	7%	?	-5%	7%
O=C(Nc1ccc2c(c1)OCCO2)c1cc2ccccc2o1	0.89µM*	1.3µM*	?	1.1µM*	-22%	0.45µM*
Cc1cc(=O)n2[nH]c(-c3ccc(F)cc3)cc2n1	?	25%	?	17µM*	-2%	?
CCCN(CCC)CCNC(=O)Cn1ncc2c([nH]c3ccc(C)cc32)c1=O	/	/	/	0%	/	/
COc1ccc([C@]23Cc4cc(C#N)ccc4C(O2)c2c(c4ccc(OC)cc4oc2=O)O3)cc1	-7%[1.84 µM]	/	/	-3%[11.5 µM]	/	2%[1.84 µM]
CCCC(=O)Nc1sc(C(=O)Nc2cccc(N)c2)c(C)c1C(=O)OC	3.2µM*	/	?	13µM*	2%	0.89µM*
CC(C)n1cnc2cc(NCc3ccccn3)ccc21	1.8µM*	18µM*	?	24µM*	-5%	?
CN(C)c1ccc(C(=O)OCc2ccccc2)cc1	12%	-1%	23µM*	12µM*	-3%	8%
O=C(Nc1nc2c(s1)C(=O)CCC2)c1ccccc1	1.1µM*	1.6µM*	?	2.7µM*	?	0.71µM*
COc1ccccc1C(=O)Nc1ccccn1	2.5µM*	22µM*	13µM*	7.6µM*	-10%	?
C=CCC(C)(NCc1ccccc1)C(=O)OCC (configuration not stated)	/	-1%	/	/	-7%	/
COc1cc(/C=C2\SC(=S)N(NC(=O)c3ccccc3O)C2=O)ccc1O	-2%	/	4%	17µM*	/	-4%[1.84 µM]
CCC(=O)N1CCc2cc(Br)cc(S(=O)(=O)N3CCC(C(=O)Nc4ccccc4CC)CC3)c21	/	17%	/	3%	/	/
Cc1ccc(C(=O)Nc2cnc3ccccc3c2)cc1	?	/	?	0.076µM*	?	?
CCOC(=O)c1c(NC2OC(=O)c3c2ccc(OC)c3OC)sc(C(=O)OC(C)(C)C)c1C (configuration not stated)	26%	/	?	17µM*	0%	22%
CCOc1ccc(CNC(=O)CCC(=O)N2CC(C)Sc3ccccc32)cc1 (configuration not stated)	/	/	/	-8%	/	/
